Results on 115 compounds are retold here after PubChem BioAssay AID493240 (Broad Institute, 2011).

Screen size: about 1,300 compounds; about 270 (21%) were called active. The rule behind the calls is not given here. The list is a sample of the results. Results with a measured potency or affinity are listed apart.

This assay can be described thus: SK-MEL-5 parental cell viability loss, dose response, orthogonal assay for MITF inhibitor project, CellTiter-Glo, cherry-picked, set 3 (AID 493240). Conditions: SK-MEL-5 viability, ATP luminescence (CellTiter-Glo), 24 h; series mostly up to 35 µM. On the technique in general: In ATP-based viability assays light output follows the ATP content of the culture.
As to `O=C(/C=C/c1ccc2c(c1)OCCO2)c1ccccc1`, the result was inactive.

For the compound `COc1cccc(/C=C/C(=O)c2ccc3c(c2)OCCO3)c1OC`, the outcome was inactive.

For the compound `O=C(Nc1nc2ccsc2c(=O)s1)C1CCC1`, the result was inactive. As for `O=C(Nc1ccccc1Cl)c1cc(=O)c2ccccc2o1`, the entry is “inactive”. With `Cc1ccc(-c2noc(CN3CCCCC3)n2)cc1`, the result was inactive. On to `Cc1cc(C)c2c(N)c(C(=O)N/N=C/c3cccnc3)sc2n1`, for which the result was inactive.

Consider `Cc1nc2ccc(NC(=O)c3ccco3)cc2nc1C`, for which the outcome was inactive.

Turning to `COc1cccc(/C=N/NC(=O)c2cccs2)c1`, the outcome was inactive.

`CC1Cc2cc(-c3csc(N)n3)ccc2O1` (stereo not given): the result was inactive. With `CCCCOc1ccc(-c2ncc([N+](=O)[O-])cn2)cc1`, the result was inactive. On to `COC(=O)CSC1=C(C#N)C(=O)NC(c2ccccc2)S1` (stereo not given), for which the outcome was inactive. Turning to `COc1nc(NC2CCCCC2)nc(NC(C)(C)C)n1`, the result was inactive.

On to `Cc1ccc2nc(Cc3ccc(N)cc3)oc2c1`, for which the outcome was inactive.

Take `Cc1nc(NC(=O)/C=C/c2ccccc2)n[nH]1`: the result was inactive. As to `CCCc1ccc(-c2ccc(/C=C/C(=O)O)cc2)nc1`, the result was inactive. As to `[2H]C(CCOS(N)(=O)=O)c1ccc(C(C)(C)C)cc1` (stereo not given), the outcome was inactive. On to `CC(=O)N(C1CC(C)C(C#N)(C#N)C1(C#N)C#N)N(C)C` (stereo not given), for which the result was inactive. As for `O=C(CC(=O)c1ccccc1)Nc1ccccn1`, the entry is “inactive”; as for `Cc1cccnc1NC(=O)NC(=O)c1ccc(C(C)(C)C)s1`, “inactive”; as for `COc1ccc(NC(=O)c2cc3ccccc3oc2=O)c(OC)c1`, “inactive”. As to `NNC(=O)Cn1c(SCc2ccccc2)nc2ccccc21`, the result was inactive. For the compound `CCCCOc1ccc(-c2nnn(C(C)(C)C(=O)OC)n2)cc1`, the result was inactive. `CCSc1nnc(NC(=O)C2CCCCC2)s1`: the result was inactive. Regarding `COCc1cc(C)nc2sc(C(=O)Nc3ccc(OC)cc3)c(N)c12`, the outcome was inactive.

Turning to `CCN(CC)c1ccc(/C=N/NC(=O)c2cccc(S(=O)(=O)N3CCOCC3)c2)c(O)c1`, the outcome was inactive. For the compound `O=C(N/N=C\c1ccc([N+](=O)[O-])o1)C1COc2ccccc2O1` (stereo not given), the outcome was inactive. For the compound `Clc1ccc(-c2noc(CN3CCOCC3)n2)cc1`, the result was inactive. As for `COc1ccc(-c2nc3n(c2C)Cc2ccccc2-3)cc1`, the result was inactive.

As to `COc1ccc(-c2cc(-c3ccccc3)c(C#N)c(S(C)=O)n2)cc1` (stereo not given), the outcome was inactive. In the case of `CC(C)(C)c1ccc(C(=O)Nc2sc3c(c2C(=O)O)CCC3)cc1` it was “inactive”; in that of `Cc1ccc(-n2ncc3c(SCC(N)=O)ncnc32)cc1C`, “inactive”; in that of `CC(/C=C1\SC(=O)N(CCCC(=O)O)C1=O)=C\c1ccccc1`, “inactive”. With `Cc1cc(C)n(CCC(=O)N/N=C/c2c(O)ccc3ccccc23)n1`, the outcome was inactive. With `COc1ccc2nc(N3CCN(C(=O)c4ccc([N+](=O)[O-])o4)CC3)sc2c1`, the result was inactive. As for `Cc1cccc(NC(=O)CNC(=O)Cn2ncc(Cl)c(Cl)c2=O)c1C`, the entry is “inactive”; as for `C/C(=N\Nc1nccnc1Cl)c1ccc(O)c(C)c1`, “inactive”; as for `CCOC(=O)c1c(C)[nH]c(C)c1C(=O)COC(=O)c1ccc([N+](=O)[O-])s1`, “inactive”.

As for `O=C(c1ccc([N+](=O)[O-])s1)N1CCCc2ccccc21`, the result was inactive. With `CCOC(=O)C(=Cc1ccc(-n2ccnc2)cc1)C(=O)OCC`, the outcome was inactive.

`Cc1ccc(C(CNS(=O)(=O)c2ccc(Br)cc2)N2CCN(C)CC2)cc1` (stereo not given): the result was inactive.

`NC(=O)C1CCN(C2=C(NS(=O)(=O)c3ccc(Br)cc3)C(=O)c3ccccc3C2=O)CC1`: the outcome was inactive.

As to `Cc1cc(N2CCOCC2)ccc1/C=C\[N+](=O)[O-]`, the outcome was inactive. Regarding `COc1cc2c(c(OC)c1OC)-c1ccc(N(C)CC(OC)OC)c(=O)cc1[C@@H](NC(C)=O)CC2`, the result was inactive. Turning to `Nc1ccc2c(c1)OC1(CCCC1)O2`, the outcome was inactive. `COc1cc(OC)cc(C(=O)N[C@H](C(=O)Nc2nc3ccccc3[nH]2)C(C)C)c1`: the outcome was inactive. Turning to `Oc1c(CN2CCCC2)cc(COCc2ccccc2)c2cccnc12`, the result was inactive. As for `CN(C)C1CCN(Cc2cc(COCc3ccccc3)c3cccnc3c2O)C1` (stereo not given), the result was inactive.

For the compound `COc1cccc(NC(=O)c2cc3c(=O)n4ccccc4nc3n(CC(C)C)c2=N)c1`, the result was inactive. As to `Cc1ccc(NC(=O)c2cc3cccc([N+](=O)[O-])c3[nH]2)cc1`, the result was inactive.

As for `CCN=c1scc(-c2ccco2)n1/N=C/c1ccc(O)cc1`, the result was inactive. As for `CC(C)CC(=O)/C=C/n1c(=S)oc2ccccc21`, the outcome was inactive. Take `CCC(=O)Nc1cc2nn(-c3ccc(C)cc3)nc2cc1C`: the outcome was inactive. Regarding `Cc1cc(N2CCOCC2)n2ncc(-c3ccccc3Cl)c2n1`, the result was inactive. Consider `O=C(CCl)N(Cc1cc(=O)[nH]c2ccccc12)c1ccccc1`, for which the result was inactive. Consider `CCNc1nc(N)c(C(=O)c2ccc(Cl)s2)s1`, for which the result was inactive. As for `CN(C)c1ccc(CNc2ccccn2)cc1`, the entry is “inactive”; as for `CN(C)c1ccc(NC(=S)c2ccccn2)cc1`, “inactive”; as for `O=C1c2ccccc2C(=O)c2c1ncn2-c1ccccc1`, “inactive”. As for `Cc1c(/C=C/C(=O)c2ccc(Cl)s2)cnn1C`, the entry is “inactive”. On to `CC1CN(N=Cc2ccc([N+](=O)[O-])o2)C(=N)O1` (stereo not given), for which the result was inactive. On to `C#Cc1cccc(NC(=O)CSc2nnc(-c3ccc(C(F)(F)F)cn3)o2)c1`, for which the result was inactive. In the case of `Cc1nc(NCCOc2ccccc2)sc1C(=O)Nc1ccccc1`, the result was inactive. With `COc1ccc(NC(=O)c2cc(-c3ccccc3Cl)on2)cc1`, the outcome was inactive.

For `CCOC(=O)c1sc(-c2ccccc2)cc1N`, the result was inactive.

As for `CCOC(=O)c1cnc2c(ccc3ccccc32)c1N`, the outcome was inactive. On to `Cc1cc(/C(N)=N/OC(=O)Nc2ccc(Cl)cc2)no1`, for which the outcome was inactive. In the case of `COc1ccc(NCc2nc3ccccc3n2C)cc1`, the result was inactive. Consider `CC(=O)c1cccc(Nc2nc(-c3cccnc3)cs2)c1`, for which the result was inactive.

With `CN1C/C(=C/c2cccnc2)C(=O)/C(=C/c2cccnc2)C1`, the result was inactive. In the case of `CC(C)N1C/C(=C/c2cccnc2)C(=O)/C(=C/c2cccnc2)C1`, the result was inactive. On to `C=CCn1c(C)cc(C(=O)Cn2ncc(Cl)c(Cl)c2=O)c1C`, for which the outcome was inactive. With `O=C(NC1=NCCS1)C1COc2ccccc2O1` (stereo not given), the outcome was inactive. In the case of `COc1c(C)cccc1C(=O)Nc1ccc(N2CCN(S(C)(=O)=O)CC2)cc1`, the outcome was inactive. Consider `CCC1CCCCN1CCCNC(=O)c1cn(CC)c2ccc(S(=O)(=O)N(C)C3CCCCC3)cc2c1=O` (stereo not given), for which the result was inactive. On to `Cc1c(C(=O)N(CCO)Cc2ccccc2)oc2c(F)cccc12`, for which the result was inactive. On to `COc1cc2ccccc2cc1C(=O)Nc1ccc(N2CCN(C)CC2)cc1`, for which the result was inactive. For `Cc1ccc(-c2nc(-c3ccncc3)no2)cc1C`, the result was inactive.

Turning to `CCOc1ccc(NC(=O)c2ccc3snnc3c2)cc1`, the outcome was inactive. As for `Nc1ccccc1SC1CC(=O)N(c2ccc3c(c2)OCCO3)C1=O` (stereo not given), the outcome was inactive. Take `O=C(Nc1ccc([N+](=O)[O-])cc1)c1ccccc1`: the result was inactive.

Turning to `O=C(O)c1ccc(C(=O)Nc2ccc(F)cc2)cc1`, the outcome was inactive.

`COc1ccc2c(C)nc(Nc3nc(-c4ccccc4)cc(=O)[nH]3)nc2c1`: the result was inactive. In the case of `O=C(Cn1cc(/C=C\[N+](=O)[O-])c2ccccc21)Nc1ccccc1` it was “inactive”; in that of `Oc1cc(NCc2cccnc2)ccc1-c1nc2ccccc2o1`, “inactive”; in that of `NCCN1C(=O)S/C(=C\c2ccc3c(c2)OCO3)C1=O`, “inactive”. Consider `O=C(COC(=O)C1=COCCO1)Nc1c(F)cccc1F`, for which the result was inactive. Turning to `O=C(C[n+]1cccc2ccccc21)c1ccc([N+](=O)[O-])cc1`, the result was inactive.

Consider `N=c1n(CC(=O)c2ccc([N+](=O)[O-])cc2)c2ccccc2n1Cc1ccccc1`, for which the outcome was inactive. For `N=c1n(CC(=O)c2ccc([N+](=O)[O-])cc2)c2ccccc2n1Cc1ccccc1Cl`, the outcome was inactive. As to `Cc1ccccc1Cn1c(=N)n(CC(=O)c2ccc([N+](=O)[O-])cc2)c2ccccc21`, the outcome was inactive. As for `CC(NC(=O)C12CC3CC(CC(C3)C1)C2)C(=O)NN=Cc1ccc([N+](=O)[O-])o1` (stereo not given), the entry is “inactive”; as for `Cc1ccc(-n2nnnc2Sc2nc([N+](=O)[O-])nn2C)c(C)c1`, “inactive”; as for `O=C(O)c1cccc(COc2ccccc2Cl)c1`, “inactive”. As for `COc1ccc(O)c(/C=N/NC(=O)c2ccc(CSc3nc(C)cc(C)n3)cc2)c1`, the entry is “inactive”; as for `O=C(COc1ccc2c(c1)CCC2)N1CCc2ccccc21`, “inactive”; as for `O=S(=O)(c1ccc(F)cc1)c1snnc1-c1ccccc1`, “inactive”. For `COC(=O)c1ccc(Nc2cc(C)nc3ccc(C)cc23)cc1`, the outcome was inactive. With `CCOc1ccc2nc(C)cc(Nc3cccc([N+](=O)[O-])c3)c2c1`, the result was inactive. As for `COc1ccc(NC(C)C(=O)N/N=C/c2ccc([N+](=O)[O-])s2)cc1` (stereo not given), the entry is “inactive”; as for `COc1ccc(NC(=O)CCC(=O)N/N=C/c2ccc([N+](=O)[O-])s2)cc1`, “inactive”. As for `O=[N+]([O-])c1c(NCCCO)cc(Sc2ccc(Cl)cc2)c2nonc12`, the entry is “inactive”; as for `O=C(NCc1ccccc1)C(=O)Nc1cccc(C(=O)O)c1`, “inactive”.

In the case of `CC(=O)NC1=C(N(C)C2CCS(=O)(=O)C2)C(=O)c2ccccc2C1=O` (stereo not given), the result was inactive. Consider `O=C(NC1CCCCC1)C(c1cccnc1)N(C(=O)CCl)c1cccc(Cl)c1` (stereo not given), for which the outcome was inactive. In the case of `O=C(c1cc2ccccc2oc1=O)N(Cc1ccccc1)C1CCS(=O)(=O)C1` (stereo not given) it was “inactive”; in that of `O=C(NC1CCCCC1)C(c1cccnc1)N(C(=O)CCl)c1ccc(F)cc1` (stereo not given), “inactive”.

With `CCC(=O)NC(c1ccccc1OC)c1ccc2cccnc2c1O` (stereo not given), the outcome was inactive.

In the case of `Cc1ccc(C(=O)c2no[n+]([O-])c2C(=O)c2ccc(C)cc2)cc1`, the result was inactive. In the case of `Cc1ccc(NC(=O)C2CCN(S(=O)(=O)c3c(C)noc3/C=C/c3ccco3)CC2)nc1` it was “inactive”; in that of `Cc1[nH]nc(Nc2ccc(Br)cc2)c1[N+](=O)[O-]`, “inactive”; in that of `CC(C)(C)c1ccc(-c2noc(CCC(=O)NCC3CCCO3)n2)cc1` (stereo not given), “inactive”. Turning to `Oc1ccccc1/C=N/Nc1cccc2cccnc12`, the result was inactive. In the case of `O=C(CCCCC(=O)NN=Cc1ccccc1O)NN=Cc1ccccc1O` it was “inactive”; in that of `O=C(N/N=C/c1cc(Br)ccc1O)c1ccncc1`, “inactive”. Consider `Cn1cccc1-c1cc(C(=O)N/N=C/c2cc(Br)ccc2O)[nH]n1`, for which the result was inactive.
